Normalized intracellular growth data for 20 compounds are collected here from the supplement of paper PMC6331611.

± gives the standard deviation of the averaged measurements. Over roughly 1,600 compounds, “normalized intracellular growth (luminescence, IQM-normalized) in RAW264.7 macrophages” has its median near 1; the lowest 2% begin near 0.43. For the sample, the lowest values were picked, then their nearest neighbours and some compounds at random.

This assay concerns Salmonella enterica serovar Typhimurium SL1344. The experiment in a line: normalized intracellular growth (luminescence, IQM-normalized) in RAW264.7 macrophages (fraction of plate interquartile mean); higher = more bacterial growth (less inhibition). As to conditions: 10 µM.

For `O=C([O-])Cc1ccccc1.[Na+]`, the normalized intracellular growth by setting is: (time point: T3 (3 h)) 1.15 ± 0.043; (time point: Tfinal (~6 h)) 0.699 ± 0.11.

Turning to `CC(=O)[O][Hg][c]1ccccc1`, the normalized intracellular growth is 0.575 ± 0.093 (time point: T3 (3 h)) and 0.336 ± 0.15 (time point: Tfinal (~6 h)).

Turning to `CN1C[C@H](C(=O)N[C@]2(C)O[C@@]3(O)[C@@H]4CCCN4C(=O)[C@H](Cc4ccccc4)N3C2=O)C=C2c3cccc4[nH]cc(c34)C[C@H]21`, the normalized intracellular growth by setting is: (time point: T3 (3 h)) 1.03 ± 0.02; (time point: Tfinal (~6 h)) 0.769 ± 0.38.

As for `Oc1ccc(Cl)cc1`, the normalized intracellular growth by setting is: (time point: T3 (3 h)) 1.02 ± 0.017; (time point: Tfinal (~6 h)) 1.13 ± 0.023.

With `O=[N+]([O-])OCC(CO[N+](=O)[O-])O[N+](=O)[O-]`, the normalized intracellular growth by setting is: (time point: T3 (3 h)) 1.01 ± 0.044; (time point: Tfinal (~6 h)) 0.68 ± 0.22.

With `C=C/C=C\CC1=C(C)[C@@H](OC(=O)[C@@H]2[C@@H](/C=C(\C)C(=O)OC)C2(C)C)CC1=O.C=C/C=C\CC1=C(C)[C@@H](OC(=O)[C@@H]2[C@@H](C=C(C)C)C2(C)C)CC1=O`, the normalized intracellular growth runs as follows: (time point: T3 (3 h)) 1.01 ± 0.014; (time point: Tfinal (~6 h)) 0.938 ± 0.13.

As for `C#CC(C)(O)CC` (stereo not given), the normalized intracellular growth stood at 0.971 ± 0.038 (time point: T3 (3 h)) and 0.758 ± 0.24 (time point: Tfinal (~6 h)).

Regarding `N=C1NC(=O)N2CC12` (stereo not given), the normalized intracellular growth (time point: T3 (3 h)) came to 1.051 ± 0.0073 and the normalized intracellular growth (time point: Tfinal (~6 h)) came out at 0.853 ± 0.12.

With `C[CH2][Hg][S]c1ccccc1C(=O)[O-].[Na+]`, the normalized intracellular growth came to 0.4 ± 0.083 (time point: T3 (3 h)) and 0.819 ± 0.26 (time point: Tfinal (~6 h)).

With `CC(O)CN1CCN(CC(=O)[O-])CCN(CC(=O)[O-])CCN(CC(=O)[O-])CC1.[Gd+3]` (stereo not given), the normalized intracellular growth was found to be 0.946 ± 0.083 (time point: T3 (3 h)) and 1.23 ± 0.098 (time point: Tfinal (~6 h)).

As for `CCn1cc(C(=O)O)c(=O)c2cc3c(cc21)OCO3`, the normalized intracellular growth runs as follows: (time point: T3 (3 h)) 0.923 ± 0.032; (time point: Tfinal (~6 h)) 0.192 ± 0.011.

On to `Oc1ccc(Cl)cc1Cc1cc(Cl)ccc1O`, for which the normalized intracellular growth reads like this: (time point: T3 (3 h)) 1.03 ± 0.02; (time point: Tfinal (~6 h)) 0.859 ± 0.13.

`CC[C@@H](c1cccc(O)c1)[C@@H](C)CN(C)C` returned a normalized intracellular growth (time point: T3 (3 h)) of 1.09 ± 0.081 and a normalized intracellular growth (time point: Tfinal (~6 h)) of 0.708 ± 0.38.

Regarding `Oc1cc(Cl)ccc1Oc1ccc(Cl)cc1Cl`, the normalized intracellular growth is, setting by setting: (time point: T3 (3 h)) 0.343 ± 0.083; (time point: Tfinal (~6 h)) 0.256 ± 0.12.

For the compound `CC[C@H]1[C@@H]2C[C@H]3[C@@H]4N(C)c5ccccc5[C@]45C[C@@H]([C@@H]2[C@H]5O)N3[C@@H]1O`, the normalized intracellular growth worked out at 1.07 ± 0.066 (time point: T3 (3 h)) and 0.799 ± 0.035 (time point: Tfinal (~6 h)).

As to `CC([C@H](O)c1ccccc1)N(C)C` (stereo not given in full), the normalized intracellular growth came out at 0.977 ± 0.096 (time point: T3 (3 h)) and 1.08 ± 0.12 (time point: Tfinal (~6 h)).

Compound `OC[C@@H](O)[C@H]1O[C@@H]2O[C@H](C(Cl)(Cl)Cl)O[C@@H]2[C@H]1O` returned a normalized intracellular growth (time point: T3 (3 h)) of 1.01 ± 0.039 and a normalized intracellular growth (time point: Tfinal (~6 h)) of 1.07 ± 0.077.

With `CCN1C[C@]2(COC)[C@H](O)C[C@H](OC)[C@@]34[C@@H]5C[C@@]6(O)[C@H](OC(=O)c7ccccc7)[C@@H]5[C@@](OC(C)=O)([C@@H]([C@H](OC)[C@H]23)[C@@H]14)[C@@H](O)[C@@H]6OC`, the normalized intracellular growth reads like this: (time point: T3 (3 h)) 0.971 ± 0.025; (time point: Tfinal (~6 h)) 0.837 ± 0.045.

`CC[C@@H](C(=O)[C@@H](C)[C@@H](O)[C@H](C)[C@@H]1O[C@@H]([C@@H](CC)C(=O)O)CC[C@@H]1C)[C@H]1O[C@]2(C=C[C@@H](O)[C@]3(CC[C@@](C)([C@H]4CC[C@](O)(CC)[C@H](C)O4)O3)O2)[C@H](C)C[C@@H]1C`: the normalized intracellular growth by setting is: (time point: T3 (3 h)) 1.06 ± 0.083; (time point: Tfinal (~6 h)) 0.73 ± 0.13.

For the compound `CCCCOC(=O)c1ccccc1C(=O)OCCCC`, the normalized intracellular growth turned out to be 1.029 ± 0.01 (time point: T3 (3 h)) and 1.11 ± 0.15 (time point: Tfinal (~6 h)).
